Columns and labels:
Details in all cases: concentration: 1 μM, replicates: in singlicate; n = 1
[1] = tested on: T1, ASK2
T1 construct: gene MAP3K6

[2] = tested on: AURKA
[3] = tested on: AURKB
[4] = tested on: AURKC
[5] = tested on: AXL
[6] = tested on: T2, BIKE
T2 construct: gene BMP2K

[7] = tested on: BLK
[8] = tested on: BMPR1A
[9] = tested on: BMPR1B
[10] = tested on: BMPR2
[11] = tested on: BMX
[12] = tested on: BRAF
[13] = tested on: T3, BRK
T3 construct: gene PTK6

[14] = tested on: BRSK1
[15] = tested on: BRSK2
[16] = tested on: BTK
[17] = tested on: BUB1
[18] = tested on: CAMK1B
[19] = tested on: CAMK1D
[20] = tested on: CAMK1G
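Note: KINOMEscan kinase panel screen.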

Compound	%Inh [1] [%]	%Inh [2] [%]	%Inh [3] [%]	%Inh [4] [%]	%Inh [5] [%]	%Inh [6] [%]	%Inh [7] [%]	%Inh [8] [%]	%Inh [9] [%]	%Inh [10] [%]	%Inh [11] [%]	%Inh [12] [%]	%Inh [13] [%]	%Inh [14] [%]	%Inh [15] [%]	%Inh [16] [%]	%Inh [17] [%]	%Inh [18] [%]	%Inh [19] [%]	%Inh [20] [%]
Clc1ccc(-c2nn3ncccc3c2-c2ccnc(Nc3ccc4c(c3)OCCO4)n2)cc1 [GW829116]	0	18	0	0	0	0	48	0	0	0	0	52	0	0	0	0	93.1	0	0	0
CCc1ccc(-c2ccc3c(c2)-c2c(cnn2C)S(=O)(=O)N3C)cc1	0	14	0	35	8	0	0	0	0	0	0	0	1	19	0	3	15	0	0	5
C[C@@H]1CC[C@@H](C(=O)Nc2ccccc2)CN1c1cc(-c2ccc3c(N)n[nH]c3c2)nc(N)n1 [GSK2286062]	2	4	16	26	0	9	0	0	0	0	24	0	3	0	0	0	16	0	23	6
COc1cccc(-c2ccc3c(NC(=O)C4CC4)n[nH]c3n2)c1 [SB-710903]	0	0	35	0	0	0	0	0	35	44	0	0	3	8	3	29	82	11	0	0
C[C@@H](Oc1cc(-n2cnc3cc(-c4ccnc(NCCS(C)(=O)=O)c4)ccc32)sc1C(N)=O)c1ccccc1Cl [GSK907232]	7	0	27	65	91	97.7	30	21	0	0	23	0	20	55	78	0	31	31	15	13
O=C(Nc1cccc(-c2nn3ccccc3c2-c2ccnc(Nc3cccc(F)c3)n2)c1)c1c(F)ccc(F)c1Cl [GSK357952]	6	0	7	66	19	25	97.2	0	0	0	63	36	69	5	0	42	29	21	12	0
Nc1ncc(-c2ccc3nccc(-c4ccncc4)c3c2)cc1S(=O)(=O)N1CCOCC1 [GSK1627798]	0	0	0	6	36	24	100	0	0	0	16	15	8	0	0	0	12	0	36	16
COCCOCCOc1cc2ncc3c4ccc(C#N)cc4[nH]c3c2cc1OC	0	51	83	62	44	100	21	0	0	0	35	0	18	0	12	0	96.7	14	25	1
COc1cc(Nc2ncc3c(C)nc(-c4cc5ccccc5[nH]4)n3n2)cc(OC)c1OC [GW869516]	0	0	1	26	26	9	60	22	0	0	25	0	36	0	14	0	0	0	8	0
Cc1ccc(S(=O)(=O)Nc2ccc(Nc3nccc(Nc4cccc5[nH]ncc45)n3)cc2)cc1 [GSK581271]	0	99.8	37	52	0	65	0	0	0	4	5	6	34	5	0	0	44	7	8	0
Cl.Cl.NCC(NC(=O)c1cc(-c2ccccc2)c(-c2ccnc3[nH]ccc23)s1)c1ccccc1 (stereo not shown) [GSK1321561]	1	33	0	69	46	79	58	4	0	0	38	9	8	0	0	0	72	24	5	0
CN(c1ccc(NC(=O)Nc2cc(C(F)(F)F)ccc2F)cc1)c1ccnc(Nc2ccc(S(N)(=O)=O)cc2)n1 [GW809893]	17	90.7	95.7	67	93.3	26	96.7	28	20	78	71	66	76	15	8	25	0	0	38	0
O=C(Nc1n[nH]c2cc(-c3ccoc3)ccc12)C1CC1 [SB-738481]	5	23	20	19	37	35	0	11	21	60	16	0	0	11	0	0	0	0	0	0
Fc1ccc(-c2ncn(C3CCNCC3)c2-c2ccnc(Oc3ccc(-c4ccccc4)cc3)n2)cc1 [SB-245391]	12	53	39	0	18	0	20	18	2	46	0	23	7	14	16	57	20	4	30	4
CCS(=O)(=O)c1ccc(OC)c(Nc2nccc(-c3c(-c4cccc(NC(=O)c5c(F)cccc5F)c4)nn4ncccc34)n2)c1 [GSK326180]	9	15	25	60	9	40	36	0	0	4	0	90	93.5	0	0	15	28	33	12	7
Cn1cc(-c2ccc3c(c2)CCN3C(=O)Cc2cccc(F)c2)c2c(N)ncnc21 [GSK2603358]	0	20	95.5	47	83	10	50	0	0	3	0	4	26	14	67	0	52	34	74	11
Cc1occc1-c1ncc(OC[C@@H](N)Cc2c[nH]c3ccccc23)cc1-c1ccc2[nH]nc(C)c2c1.O=C(O)C(F)(F)F [GSK682037]	7	0	0	53	35	90.5	19	0	0	0	22	0	7	0	0	0	23	29	82	27

Reference: article PMC5540273 (PLoS ONE, 2017)
